Where “and” joins values, the source holds several entries; their conditions need not be identical. Equal values may be shown once. Some compounds were tested as several samples or in several runs, with calls that do not always agree. Calls of active or inactive are those of the source. The calls were made as follows: active = hit-call score of the fitted dose curve at least 0.9, where 1 is the maximum; inactive = score below 0.9.
These compounds were tested on Urokinase-type plasminogen activator receptor (uPAR), PLAUR (gene 5329) (assay: BSK_BE3C_uPAR: BioMAP Diversity Plus: BE3C Assay for Urokinase-type plasminogen activator receptor (uPAR) Biomarker Activity (AID 2283039;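 as to outcome: cells exposed to compound for one day before measurement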)). Settings: primary human bronchial epithelial cells; actives raise or lower the signal.
Description: BSK_BE3C is a cell-based, multiplexed-readout assay that uses bronchial epithelial cell, a human lung primary cell, with measurements taken at 24 hours after chemical dosing in a 96-well plate.BSK_BE3CAR is an assay component measured in the BSK_BE3C assay. It measures uPAR antibody related to regulation of gene expression using ELISA technology.Data from the assay component BSK_BE3CAR was analyzed into 1 assay endpoint. This assay endpoint, BSK_BE3CAR, was analyzed with bidirectional fitting relative to DMSO as the negative control and baseline of activity. Using a type of binding reporter, gain or loss-of-signal activity can be used to understand changes in the signaling as they relate to the gene PLAUR. Furthermore, this assay endpoint can be referred to as a primary readout, because this assay has produced multiple assay endpoints where this one serves a signaling function. To generalize the intended target to other relatable targets, this assay endpoint is annotated to the cytokine intended target family, where the subfamily is plasmogen activator.
The levels of cell surface (or secreted, indicated by the prefix "s") biomarker endpoints were measured by ELISA. Overt cytotoxicity to cells in confluent adherent cultures (all systems other than the BT system) was assessed by measuring total protein levels using sulforhodamine B (SRB) staining in parallel cultures at the time of biomarker measurements, indicated as SRB endpoints. For proliferation assays for adherent cell types, individual cell types are cultured at sub-confluence and relative cell numbers quantified by SRB staining at time points optimized for each system (48 h: 3C and CASM3C systems; 72 h: BT and HDF3CGF systems; 96 h: SAg system). SRB was performed by staining cells with 0.1% SRB after fixation with 10% TCA and reading wells at 560 nm.Viability and proliferation of PBMC (T cells) was quantified by Alamar Blue reduction for the SAg and BT systems. For PBMC viability (referred to as PBMC Cytotoxicity within the assay endpoint names), cells were plated (75,000/well in a 96-well plate) and then chemical samples added for 1 h before addition of activators, SEB and TSST-1 (20 ng/mL final concentration each). Cells were incubated for 90 h. Then, Alamar Blue (20 uL/well) (Invitrogen, Cat DAL1100) was added for 6 h, and the plates were read with a fluorescence microplate reader at 546/580 nm (excitation/emission). For PBMC proliferation, cells were plated and activated as above but incubated for only 16 h prior to addition of Alamar Blue. Plates were read after 6 h.

| Structure (SMILES) | outcome | AC50 |
| --- | --- | --- |
| O=C(O)C(F)(F)C(F)(F)C(F)(F)C(F)(F)C(F)(F)C(F)(F)C(F)(F)C(F)(F)C(F)(F)C(F)(F)C(F)(F)C(F)(F)C(F)(F)F | inactive | – |
| O=C(O)C(F)(F)C(F)(F)F | inactive | – |
| CCCCNc1ccccc1 | inactive | – |
| CCCCC(CC)COP(=O)(O)OCC(CC)CCCC (stereo unspecified) | inactive | 5.24 µM (active) |
| O=C(O)C(F)(F)C(F)(F)C(F)(F)C(F)(F)C(F)(F)C(F)(F)C(F)(F)C(F)(F)C(F)(F)C(F)(F)C(F)(F)C(F)(F)F | inactive | – |
| Nc1ccc([N+](=O)[O-])cc1O | – | 20 µM (active) |
| C=C(C)C(=O)OCC(F)(F)C(F)(F)C(F)(F)F | inactive | – |
| FC(F)(F)C(F)(F)C(F)(F)C(F)(F)C(F)(F)C(F)(F)C(F)(F)Br | inactive | – |
| C=CC(=O)OCC(F)(F)C(F)(F)C(F)(F)C(F)(F)C(F)(F)C(F)(F)C(F)(F)F | inactive | – |
| FC(F)(F)C(F)(F)C(F)(F)C(F)(F)C(F)(F)C(F)(F)CCS | inactive | – |
| C=C(C)C(=O)OCCC(F)(F)C(F)(F)C(F)(F)C(F)(F)C(F)(C(F)(F)F)C(F)(F)F | inactive | – |
| OCC(F)(F)C(F)(F)C(F)(F)C(F)(F)C(F)(F)C(F)F | inactive | – |
| NC(=O)C(F)(F)C(F)(F)C(F)(F)C(F)(F)F | inactive | – |
| FC(F)(F)C(F)(F)C(F)(F)C(F)(F)CCI | inactive | – |
| O=C(O)C(F)(OC(F)(F)C(F)(OC(F)(F)C(F)(F)C(F)(F)F)C(F)(F)F)C(F)(F)F (stereo unspecified) | inactive | – |
| FC(F)(Br)C(F)(F)C(F)(F)C(F)(F)C(F)(F)C(F)(F)Br | inactive | – |
| O=P(O)(O)OCCC(F)(F)C(F)(F)C(F)(F)C(F)(F)C(F)(F)C(F)(F)F | inactive | – |
| O=S(=O)(OCC(F)F)C(F)(F)F | inactive | – |
| CCCCCCCCCCCCCCCC[N+](C)(C)Cc1ccccc1 | – | 9.42 µM (active) |
| FC(F)(F)C(F)(F)C(F)(F)CI | inactive | – |

| Structure (SMILES) | outcome | AC50 |
| --- | --- | --- |
| O=C(O)C(F)(F)C(F)(F)C(F)(F)C(F)(F)C(F)(F)C(F)(F)C(F)(F)C(F)(F)Cl | – | 48.6 µM (active) and 44.4 µM (active) |
| FC(F)(F)C(F)(F)C(F)(F)C(F)(F)C(F)(F)C(F)(F)C(F)(F)I | inactive | – |
| OCC(F)(F)C(F)(F)C(F)(F)C(F)F | inactive | – |
| CCN(CC)c1ccc2c(C)cc(=O)oc2c1 | inactive | – |
| CCCCCCOC(=O)c1ccccc1O | inactive | – |
| C=CC(F)(F)C(F)(F)C(F)(F)C(F)(F)C(F)(F)C(F)(F)C(F)(F)C(F)(F)C=C | inactive | – |
| FC(F)(F)C(F)(F)C(F)(F)N(C(F)(F)C(F)(F)C(F)(F)F)C(F)(F)C(F)(F)C(F)(F)F | inactive | – |
| C=CC/C=C/C/C=C/C/C=C/C | inactive | – |
| CCCCOCCOCCOC(=O)CCCCC(=O)OCCOCCOCCCC | inactive | – |
| O=C(O)C(F)(F)C(F)(F)C(F)F | inactive | – |
| O=S(=O)(OCCOC(F)(F)F)C(F)(F)F | inactive | – |
| COC(=O)CCC(F)(F)C(F)(F)C(F)(F)C(F)(F)F | inactive | – |
| C=CC(F)(F)C(F)(F)C(F)(F)C(F)(F)C(F)(F)C(F)(F)C(F)(F)C(F)(F)F | inactive | – |
| FC1CC(F)(F)C(F)(F)C1(F)F (stereo unspecified) | inactive | – |
| FC(F)(F)C(F)(F)CNCC(F)(F)C(F)(F)F | inactive | – |
| O=C(O)C(F)(OC(F)(F)C(F)(OC(F)(F)C(F)(OC(F)(F)C(F)(F)C(F)(F)F)C(F)(F)F)C(F)(F)F)C(F)(F)F (stereo unspecified) | inactive | – |
| CC(=O)Nc1ccc(N=Nc2cc(C)ccc2O)cc1 | inactive | – |
| O=C(O)C=C(C(F)(F)F)C(F)(F)F | inactive | – |
| FC(F)(I)C(F)(F)C(F)(F)C(F)(F)I | inactive | 51.1 µM (active) and 47.9 µM (active) |
